Screens (PubChem BioAssay)
Only some compounds are listed: those with a hit (about 7% of all), similar ones and a draw of the others.
NR3A LBD binder: modulators (binders) of human NR3A ligand-binding domain; NR3A LBD differential scanning fluorimetry, Tm shift; 0% = protein alone, 100% = glycine-bound protein; Tm shift relative to glycine control, % at 25 µM; 2.5% of 340,000 active; AID 1259313;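 active = melting temperature shift of at least 10% of the positive control shift, at one fixed dose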
rCAG RNA binder: binds r(CAG) RNA repeats; r(CAG) RNA repeat, TO-PRO-1 dye displacement fluorescence; inhibition, % at 3 µM; 1.3% of 370,000 active;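 active = inhibition above the plate cutoff, the mean of all test compounds on that plate plus 3 SD, cut at about 35% in these data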;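 also: 0% = DMSO alone and 100% = 100 µM mitoxantrone as full dye displacement; higher means more dye released from RNA so lower well fluorescence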
ADAM17 inh: inhibitors of human ADAM17; P78536; recombinant ADAM17, EDANS/DABCYL FRET peptide cleavage; inhibition, % at 6.95 µM; 0.83% of 370,000 active; AID 720648;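 active = inhibition above the mean of compounds lying between control limits plus 3 SD, set per campaign, cut at about 8.5% in these data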;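 also: 0% = DMSO-only wells as the low control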
Target sequence (P78536 215-824 limits assumed): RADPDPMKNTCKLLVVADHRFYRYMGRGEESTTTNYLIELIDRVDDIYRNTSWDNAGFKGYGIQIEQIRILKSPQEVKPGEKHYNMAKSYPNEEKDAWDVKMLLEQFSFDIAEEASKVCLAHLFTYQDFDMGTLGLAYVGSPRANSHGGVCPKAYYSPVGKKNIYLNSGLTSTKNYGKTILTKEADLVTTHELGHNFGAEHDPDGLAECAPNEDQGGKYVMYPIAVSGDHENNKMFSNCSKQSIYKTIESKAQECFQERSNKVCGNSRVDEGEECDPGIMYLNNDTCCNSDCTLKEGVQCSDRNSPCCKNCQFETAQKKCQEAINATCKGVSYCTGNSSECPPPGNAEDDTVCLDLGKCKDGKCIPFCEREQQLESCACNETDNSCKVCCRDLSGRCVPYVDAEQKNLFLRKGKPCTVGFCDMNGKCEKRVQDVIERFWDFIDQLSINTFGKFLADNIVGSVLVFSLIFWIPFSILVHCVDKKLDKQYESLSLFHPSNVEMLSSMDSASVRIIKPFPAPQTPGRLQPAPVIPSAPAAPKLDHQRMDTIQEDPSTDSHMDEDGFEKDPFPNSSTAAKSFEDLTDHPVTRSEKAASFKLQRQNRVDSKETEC
AHR act: activators of human aryl hydrocarbon receptor; P35869; AHR-responsive luciferase reporter cells, luminescence; activation, % at 5 µM; 2.5% of 320,000 active; in the data active = activation above about 47%;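 also: 0% = vehicle wells and 100% = reference agonist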
proKLK7 act: proKLK7 (human) activation, primary screen | P49862 | purified proKLK7, EDANS-DABCYL substrate fluorescence; 100% is mature enzyme control, 0% vehicle | 0.9% of 370,000 active | activation, % at 7 µM | AID 652039;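 active = activation above the mean of all tested compounds plus 3 SD, computed per campaign excluding outliers beyond control limits, cut at about 13% in these data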
ADAM10 inh: inhibits human ADAM10 | O14672 | recombinant ADAM10, EDANS/DABCYL FRET peptide cleavage, 3 h | inhibition, % at 7 µM | 0.62% of 370,000 active | AID 720582;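 active = inhibition above a per-campaign cutoff equal to the mean of compounds falling between control-based bounds plus 3 SD, cut at about 20% in these data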;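 also: 0% = DMSO wells while the 100% control is not disclosed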
AHR act confirm: confirmation of human aryl hydrocarbon receptor activators; human cells, AHR-responsive luciferase reporter, luminescence; shares compounds with AHR act; 87% of 2,300 active; activation, % at 9 µM; AID 2845; in the data active = activation above about 49%;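 also: HepG2 hepatoma cells carrying a DRE-driven firefly luciferase reporter; 0% = vehicle wells and 100% = reference agonist wells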
PXR act counter: counter-screen for AHR activators: human PXR activators | shares compounds with AHR act | cell-based PXR reporter, luciferase luminescence | activation, % at 11.6 µM | 88% of 2,300 active | AID 434939; in the data active = activation above about 11%;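 also: human hepatoma DPX-2 cells expressing full-length human PXR; 0% = DMSO and 100% = reference agonist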
* hit, by the source's call.

Cc1ccsc1/C=N/NC(=O)c1c[nH]c2ccccc12 was read as NR3A LBD binder 15.1*, rCAG RNA binder 5.0, ADAM17 inh -0.8, AHR act 101.5*, proKLK7 act -0.3, ADAM10 inh 2.0, AHR act confirm 142.1* and PXR act counter 41.6*.
For COc1ccccc1Nc1nc(N)nc(-c2cc3ccccc3o2)n1 the results were NR3A LBD binder -9.6, rCAG RNA binder 24.1, ADAM17 inh 1.1, AHR act 84.7*, proKLK7 act -0.5, ADAM10 inh -17.9, AHR act confirm 20.9 and PXR act counter 46.0*.
O=c1cc(-c2ccco2)oc2c1ccc1ccccc12 was read as NR3A LBD binder -1.3, rCAG RNA binder 9.3, ADAM17 inh -84.4, AHR act 79.3*, proKLK7 act -2.1, ADAM10 inh -256.6, AHR act confirm 60.9* and PXR act counter 24.6*.
`COc1ccc2c(c1)CN1C(=O)N(C3CCCC3)S(=O)(=O)CC21` (stereo not given) gave rCAG RNA binder 3.2, ADAM17 inh 0.9, proKLK7 act -0.1 and ADAM10 inh 0.7.
For Cc1ccc2c(c1)-c1cc(C)ccc1C2=O the results were NR3A LBD binder -2.0, rCAG RNA binder 3.0, ADAM17 inh -5.8, proKLK7 act -0.8 and ADAM10 inh -12.2.
`CC(=O)c1ccc(N2CCN(S(=O)(=O)c3ccc4c(c3)CCC(=O)N4)CC2)cc1` gave rCAG RNA binder 3.8, ADAM17 inh 2.4, proKLK7 act 0.6 and ADAM10 inh -2.5.
For Cc1cccc(-c2nsc(SCC(=O)Nc3ccc4c(c3)OCO4)n2)c1 the results were NR3A LBD binder 5.9, rCAG RNA binder 1.8, ADAM17 inh 4.8, AHR act 105.2*, proKLK7 act -0.1, ADAM10 inh 5.8, AHR act confirm 21.4 and PXR act counter 15.8*.
Screening O=C(Nc1nc2c(Cl)cccc2s1)c1ccc(Br)o1 returned NR3A LBD binder -1.1, rCAG RNA binder 5.5, ADAM17 inh -11.3, AHR act 102.1*, proKLK7 act 0.4, ADAM10 inh -22.4, AHR act confirm 105.5* and PXR act counter 66.6*.
S=c1[nH]nc(COc2ccccc2)n1/N=C/c1ccncc1 was read as NR3A LBD binder 0.0, rCAG RNA binder -1.0, ADAM17 inh -2.2, AHR act 1.5, proKLK7 act -0.2 and ADAM10 inh -7.9.
Cc1cccc(NC(=O)CSc2nc(-c3ccccc3)c(C#N)c(=O)[nH]2)c1C was read as NR3A LBD binder -11.2, rCAG RNA binder 33.0, ADAM17 inh -2.9, AHR act -1.2, proKLK7 act 0.6 and ADAM10 inh 1.0.
Screening COC(=O)[C@]12C[C@H](CC(=O)N3CCCCC3)C(=O)N(Cc3ccco3)C1=C[C@H](C1CCCC1)O[C@@H]2C returned rCAG RNA binder -1.1, ADAM17 inh 1.8, proKLK7 act 0.2 and ADAM10 inh 3.5.
Screening COc1cc(-c2nc(-c3ccc(Br)o3)no2)cc(OC)c1OC returned NR3A LBD binder -1.0, rCAG RNA binder 1.3, ADAM17 inh -3.8, AHR act 91.4*, proKLK7 act -0.6, ADAM10 inh -7.0, AHR act confirm 84.3* and PXR act counter 13.9*.
Nc1c(Cl)cc(-c2csc(NCCc3nc4cc(Cl)c(Cl)cc4n3CCCO)n2)cc1Cl was read as NR3A LBD binder -1.2, rCAG RNA binder 7.9, ADAM17 inh 2.3, AHR act 131.3*, proKLK7 act -0.1, ADAM10 inh 4.9, AHR act confirm 113.0* and PXR act counter 82.0*.
For CNc1cccc(-c2ccc(C(=O)N3CCOCC3)cc2)n1 the results were rCAG RNA binder 1.3, ADAM17 inh -23.1, proKLK7 act 3.5 and ADAM10 inh -85.6.
Screening CCCN1C(=O)c2ccccc2NC1c1ccc(OC)cc1OC (stereo not given) returned NR3A LBD binder -3.9, rCAG RNA binder 1.9, ADAM17 inh inactive, AHR act 1.0, proKLK7 act 9.8 and ADAM10 inh inactive.
For COc1ccc(OC)c(CN2C(=O)COc3ccccc3C2c2nnnn2C2CCCC2)c1 (stereo not given) the results were rCAG RNA binder 0.3, ADAM17 inh -1.0, proKLK7 act -0.7 and ADAM10 inh 1.0.
For CCC(CC)C(=O)NCCCN1CCOCC1 the results were NR3A LBD binder -1.7, rCAG RNA binder -1.0, ADAM17 inh -1.9, AHR act 2.2, proKLK7 act 0.4 and ADAM10 inh 3.1.
Screening COCCn1c(SCC(=O)Nc2ccccc2OC)nc2c([nH]c3ccccc32)c1=O returned NR3A LBD binder -10.1, rCAG RNA binder 2.3, ADAM17 inh 3.2, AHR act 84.7*, proKLK7 act -0.1, ADAM10 inh 3.8, AHR act confirm 83.5* and PXR act counter 178.6*.
CCC(=O)N[C@@H]1C=C[C@@H](CC(=O)NCc2ccccc2F)O[C@@H]1CO was read as rCAG RNA binder 1.0, ADAM17 inh 1.9, proKLK7 act 0.1 and ADAM10 inh -0.2.
Screening COc1ccccc1-c1nnc(NC(C)=O)s1 returned NR3A LBD binder 1.2, rCAG RNA binder -2.8, ADAM17 inh -10.2, AHR act 81.9*, proKLK7 act 0.9, ADAM10 inh -15.3 and AHR act confirm 59.3*.
`Cc1ccc(F)c(NC(=S)Nc2cccc3ccccc23)c1` gave rCAG RNA binder 4.0, ADAM17 inh -79.3, AHR act 94.4*, proKLK7 act -11.4, ADAM10 inh -235.1, AHR act confirm 9.1 and PXR act counter 106.4*.
`O=c1c2ccccc2ncn1-c1ccc(Cl)cc1` gave NR3A LBD binder 1.7, rCAG RNA binder -5.8, ADAM17 inh -2.1, AHR act 111.8*, proKLK7 act 0.4, ADAM10 inh -4.3, AHR act confirm 114.7* and PXR act counter 9.5.
Screening Brc1cccc(-c2nnc(-c3ccccc3)o2)c1 returned NR3A LBD binder 1.8, rCAG RNA binder -1.9, ADAM17 inh -2.6, AHR act 121.5*, proKLK7 act 0.2, ADAM10 inh -0.3, AHR act confirm 134.2* and PXR act counter 27.6*.
`NC(=O)N/N=C/c1ccc(-c2ccc(S(=O)(=O)Nc3ncccn3)cc2)o1` gave NR3A LBD binder 0.7, rCAG RNA binder -6.1, ADAM17 inh -43.0, proKLK7 act -0.4 and ADAM10 inh -156.0.
Screening O=C(Nc1ccc(Cl)cc1)C1C2C=CC3(O2)C1C(=O)N(CCCN1CCCCC1)C3C(=O)NC1CCCCC1 (stereo not given) returned NR3A LBD binder 0.8, rCAG RNA binder -2.0, ADAM17 inh -0.9, AHR act -1.1, proKLK7 act -0.3 and ADAM10 inh 0.8.
